Assays:
Test in all cases: log2 ratio of Biotin-Ahx-Ub-VS probe labelling (fragment/DMSO); higher = less target engagement (more negative = stronger competition), active = hit call of the paper (q ≤ 0.05, log2 ratio ≤ -1)
Details in all cases: compound concentration: 200 uM; treatment time: 3 h
USP19 = target: T1, USP19 (UniProt O94966)
T1 sequence (whole entry): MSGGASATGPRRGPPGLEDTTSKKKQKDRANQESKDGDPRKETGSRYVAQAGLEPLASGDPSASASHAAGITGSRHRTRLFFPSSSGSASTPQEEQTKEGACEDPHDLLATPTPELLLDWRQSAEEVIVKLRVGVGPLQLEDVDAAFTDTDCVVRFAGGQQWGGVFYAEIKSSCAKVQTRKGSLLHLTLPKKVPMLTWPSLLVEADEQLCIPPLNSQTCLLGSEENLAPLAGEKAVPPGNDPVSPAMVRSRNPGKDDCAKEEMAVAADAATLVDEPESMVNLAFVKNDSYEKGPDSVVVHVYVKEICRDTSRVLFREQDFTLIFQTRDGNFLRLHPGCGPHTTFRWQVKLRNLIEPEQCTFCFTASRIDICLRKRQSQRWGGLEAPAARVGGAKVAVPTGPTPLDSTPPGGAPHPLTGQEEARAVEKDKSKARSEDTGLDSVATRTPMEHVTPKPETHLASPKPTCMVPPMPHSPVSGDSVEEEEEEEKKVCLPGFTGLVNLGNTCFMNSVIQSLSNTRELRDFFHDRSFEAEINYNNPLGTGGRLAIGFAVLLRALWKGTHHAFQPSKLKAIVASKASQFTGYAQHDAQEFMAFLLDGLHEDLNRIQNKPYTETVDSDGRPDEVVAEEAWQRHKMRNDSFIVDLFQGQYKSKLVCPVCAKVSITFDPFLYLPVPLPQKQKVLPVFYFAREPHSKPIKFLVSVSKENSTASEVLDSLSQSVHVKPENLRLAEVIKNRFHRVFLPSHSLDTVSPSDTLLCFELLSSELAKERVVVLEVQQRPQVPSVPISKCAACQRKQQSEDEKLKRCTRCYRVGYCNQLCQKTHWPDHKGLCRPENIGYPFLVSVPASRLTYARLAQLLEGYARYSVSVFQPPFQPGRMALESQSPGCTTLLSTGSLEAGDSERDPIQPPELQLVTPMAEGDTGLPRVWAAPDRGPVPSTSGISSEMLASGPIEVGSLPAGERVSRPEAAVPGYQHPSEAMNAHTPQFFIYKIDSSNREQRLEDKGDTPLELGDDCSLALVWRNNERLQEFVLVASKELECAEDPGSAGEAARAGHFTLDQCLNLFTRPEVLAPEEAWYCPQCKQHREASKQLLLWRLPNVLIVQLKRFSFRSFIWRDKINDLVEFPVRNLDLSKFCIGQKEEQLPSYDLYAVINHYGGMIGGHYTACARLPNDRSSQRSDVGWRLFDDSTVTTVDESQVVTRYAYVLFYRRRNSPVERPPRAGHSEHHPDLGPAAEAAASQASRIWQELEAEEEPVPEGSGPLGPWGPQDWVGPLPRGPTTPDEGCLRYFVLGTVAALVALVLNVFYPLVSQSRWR
Method in brief: (§1)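 HEK293T lysate, 495 µg per sample in Tris/CHAPS/IGEPAL buffer with protease inhibitors, was treated in triplicate with fragment at 200 µM or vehicle for 3 h and then with Biotin-Ahx-Ub-VS at 0.5 µM final for 1 h. Labelled DUBs were NeutrAvidin-enriched, digested with LysC and trypsin, and run by diaPASEF LC-MS/MS. Spectronaut label-free quantities were global-median-normalised, and values are average log2 fragment/vehicle ratios by unpaired t-test on proteins with ≥2 unique peptides.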

USP24 = USP24 (UniProt Q9UPU5)
USP24, sequence (Q9UPU5 whole entry): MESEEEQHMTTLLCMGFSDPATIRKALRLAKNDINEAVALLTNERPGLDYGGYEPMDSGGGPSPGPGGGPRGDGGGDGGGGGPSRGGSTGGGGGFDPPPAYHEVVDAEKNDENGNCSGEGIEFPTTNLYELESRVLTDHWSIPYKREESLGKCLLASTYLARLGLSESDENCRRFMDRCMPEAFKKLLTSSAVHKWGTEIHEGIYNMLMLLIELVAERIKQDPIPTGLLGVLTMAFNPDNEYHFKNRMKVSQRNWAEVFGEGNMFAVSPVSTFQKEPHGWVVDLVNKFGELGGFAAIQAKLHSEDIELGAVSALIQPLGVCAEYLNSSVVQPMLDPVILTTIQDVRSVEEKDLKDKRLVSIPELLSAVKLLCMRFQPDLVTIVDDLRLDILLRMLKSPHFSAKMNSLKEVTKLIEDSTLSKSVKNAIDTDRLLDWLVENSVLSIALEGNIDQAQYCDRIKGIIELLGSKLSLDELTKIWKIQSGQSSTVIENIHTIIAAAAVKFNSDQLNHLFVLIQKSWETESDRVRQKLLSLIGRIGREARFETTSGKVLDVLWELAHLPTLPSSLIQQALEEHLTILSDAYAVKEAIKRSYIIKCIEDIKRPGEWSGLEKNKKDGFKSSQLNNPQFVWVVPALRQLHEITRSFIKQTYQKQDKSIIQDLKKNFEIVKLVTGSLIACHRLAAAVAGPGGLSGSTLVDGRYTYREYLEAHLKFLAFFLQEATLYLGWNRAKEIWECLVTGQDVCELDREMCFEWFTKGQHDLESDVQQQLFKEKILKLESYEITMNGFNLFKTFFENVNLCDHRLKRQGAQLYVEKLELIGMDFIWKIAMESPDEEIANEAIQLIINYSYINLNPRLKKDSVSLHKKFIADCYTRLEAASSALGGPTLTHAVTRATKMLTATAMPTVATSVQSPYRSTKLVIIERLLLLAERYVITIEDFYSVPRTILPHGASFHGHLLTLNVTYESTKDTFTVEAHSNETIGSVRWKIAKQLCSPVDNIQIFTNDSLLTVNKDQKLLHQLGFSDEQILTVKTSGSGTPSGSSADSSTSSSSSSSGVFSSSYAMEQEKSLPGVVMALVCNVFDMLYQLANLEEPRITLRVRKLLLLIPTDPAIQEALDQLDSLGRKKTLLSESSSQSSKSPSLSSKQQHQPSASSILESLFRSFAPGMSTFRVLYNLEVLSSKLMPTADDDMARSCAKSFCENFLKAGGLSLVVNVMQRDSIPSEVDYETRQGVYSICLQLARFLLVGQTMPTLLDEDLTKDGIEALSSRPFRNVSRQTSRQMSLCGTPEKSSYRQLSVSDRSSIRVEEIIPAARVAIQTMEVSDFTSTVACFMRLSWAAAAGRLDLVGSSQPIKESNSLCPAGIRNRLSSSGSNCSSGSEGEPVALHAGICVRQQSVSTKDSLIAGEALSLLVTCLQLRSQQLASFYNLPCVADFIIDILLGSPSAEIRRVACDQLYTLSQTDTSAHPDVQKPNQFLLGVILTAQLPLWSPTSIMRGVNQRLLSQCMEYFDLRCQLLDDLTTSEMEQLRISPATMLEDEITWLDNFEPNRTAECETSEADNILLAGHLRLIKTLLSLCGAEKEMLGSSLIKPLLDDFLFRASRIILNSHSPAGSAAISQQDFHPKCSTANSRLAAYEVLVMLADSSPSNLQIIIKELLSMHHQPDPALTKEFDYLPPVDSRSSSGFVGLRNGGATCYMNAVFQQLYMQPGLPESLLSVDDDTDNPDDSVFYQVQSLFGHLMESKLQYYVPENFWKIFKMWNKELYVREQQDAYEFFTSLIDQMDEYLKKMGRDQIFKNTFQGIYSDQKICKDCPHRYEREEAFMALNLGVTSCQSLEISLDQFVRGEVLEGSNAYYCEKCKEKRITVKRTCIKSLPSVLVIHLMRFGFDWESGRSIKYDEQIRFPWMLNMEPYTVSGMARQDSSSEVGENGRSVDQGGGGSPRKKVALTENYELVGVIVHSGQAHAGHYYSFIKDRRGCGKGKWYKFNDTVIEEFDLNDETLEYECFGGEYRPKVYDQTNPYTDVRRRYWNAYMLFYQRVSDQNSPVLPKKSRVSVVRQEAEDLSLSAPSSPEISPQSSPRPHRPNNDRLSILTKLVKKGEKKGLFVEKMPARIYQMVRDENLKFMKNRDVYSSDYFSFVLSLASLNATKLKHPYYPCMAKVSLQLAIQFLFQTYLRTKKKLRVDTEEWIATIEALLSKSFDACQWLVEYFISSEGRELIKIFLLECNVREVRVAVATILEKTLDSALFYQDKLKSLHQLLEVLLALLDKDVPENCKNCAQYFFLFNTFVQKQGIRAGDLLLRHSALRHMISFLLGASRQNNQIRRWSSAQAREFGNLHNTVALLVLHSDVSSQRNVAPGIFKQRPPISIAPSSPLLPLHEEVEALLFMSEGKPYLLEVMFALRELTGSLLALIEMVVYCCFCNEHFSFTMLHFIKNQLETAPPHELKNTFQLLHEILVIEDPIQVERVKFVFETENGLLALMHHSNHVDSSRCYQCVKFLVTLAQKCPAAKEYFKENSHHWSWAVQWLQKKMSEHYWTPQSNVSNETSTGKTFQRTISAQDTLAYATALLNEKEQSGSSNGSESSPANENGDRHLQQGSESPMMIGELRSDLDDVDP
Method in brief: as §1

USP25 = target: T2, USP25 (UniProt Q9UHP3)
T2 sequence (whole entry): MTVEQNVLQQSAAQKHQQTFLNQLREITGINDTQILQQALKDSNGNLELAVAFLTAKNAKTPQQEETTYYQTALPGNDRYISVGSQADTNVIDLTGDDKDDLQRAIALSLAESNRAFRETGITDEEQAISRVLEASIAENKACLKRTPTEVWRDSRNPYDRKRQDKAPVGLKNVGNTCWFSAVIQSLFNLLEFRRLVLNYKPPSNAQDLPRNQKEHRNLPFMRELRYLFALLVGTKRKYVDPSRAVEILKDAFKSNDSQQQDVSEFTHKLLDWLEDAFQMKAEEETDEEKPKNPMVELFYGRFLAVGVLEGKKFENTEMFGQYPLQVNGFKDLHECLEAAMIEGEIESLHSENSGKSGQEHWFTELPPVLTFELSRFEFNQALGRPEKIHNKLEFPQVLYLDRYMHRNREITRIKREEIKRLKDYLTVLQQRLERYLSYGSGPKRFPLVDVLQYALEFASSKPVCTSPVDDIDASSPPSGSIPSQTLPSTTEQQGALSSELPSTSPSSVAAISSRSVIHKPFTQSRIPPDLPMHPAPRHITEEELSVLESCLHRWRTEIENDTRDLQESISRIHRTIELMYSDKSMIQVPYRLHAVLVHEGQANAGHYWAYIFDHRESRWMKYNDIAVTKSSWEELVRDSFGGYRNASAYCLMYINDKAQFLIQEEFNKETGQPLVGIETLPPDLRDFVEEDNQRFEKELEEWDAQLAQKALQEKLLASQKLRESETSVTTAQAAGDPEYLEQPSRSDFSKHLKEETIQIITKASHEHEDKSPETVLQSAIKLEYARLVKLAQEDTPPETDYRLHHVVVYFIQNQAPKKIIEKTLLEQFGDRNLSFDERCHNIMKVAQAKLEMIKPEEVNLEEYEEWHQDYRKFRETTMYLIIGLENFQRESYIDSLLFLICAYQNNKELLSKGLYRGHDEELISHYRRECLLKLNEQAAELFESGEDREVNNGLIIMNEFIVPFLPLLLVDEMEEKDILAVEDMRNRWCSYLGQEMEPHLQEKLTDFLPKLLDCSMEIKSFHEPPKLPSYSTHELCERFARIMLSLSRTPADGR
Method in brief: as §1

USP28 = target: T3, USP28 (UniProt Q96RU2)
T3 sequence (whole entry): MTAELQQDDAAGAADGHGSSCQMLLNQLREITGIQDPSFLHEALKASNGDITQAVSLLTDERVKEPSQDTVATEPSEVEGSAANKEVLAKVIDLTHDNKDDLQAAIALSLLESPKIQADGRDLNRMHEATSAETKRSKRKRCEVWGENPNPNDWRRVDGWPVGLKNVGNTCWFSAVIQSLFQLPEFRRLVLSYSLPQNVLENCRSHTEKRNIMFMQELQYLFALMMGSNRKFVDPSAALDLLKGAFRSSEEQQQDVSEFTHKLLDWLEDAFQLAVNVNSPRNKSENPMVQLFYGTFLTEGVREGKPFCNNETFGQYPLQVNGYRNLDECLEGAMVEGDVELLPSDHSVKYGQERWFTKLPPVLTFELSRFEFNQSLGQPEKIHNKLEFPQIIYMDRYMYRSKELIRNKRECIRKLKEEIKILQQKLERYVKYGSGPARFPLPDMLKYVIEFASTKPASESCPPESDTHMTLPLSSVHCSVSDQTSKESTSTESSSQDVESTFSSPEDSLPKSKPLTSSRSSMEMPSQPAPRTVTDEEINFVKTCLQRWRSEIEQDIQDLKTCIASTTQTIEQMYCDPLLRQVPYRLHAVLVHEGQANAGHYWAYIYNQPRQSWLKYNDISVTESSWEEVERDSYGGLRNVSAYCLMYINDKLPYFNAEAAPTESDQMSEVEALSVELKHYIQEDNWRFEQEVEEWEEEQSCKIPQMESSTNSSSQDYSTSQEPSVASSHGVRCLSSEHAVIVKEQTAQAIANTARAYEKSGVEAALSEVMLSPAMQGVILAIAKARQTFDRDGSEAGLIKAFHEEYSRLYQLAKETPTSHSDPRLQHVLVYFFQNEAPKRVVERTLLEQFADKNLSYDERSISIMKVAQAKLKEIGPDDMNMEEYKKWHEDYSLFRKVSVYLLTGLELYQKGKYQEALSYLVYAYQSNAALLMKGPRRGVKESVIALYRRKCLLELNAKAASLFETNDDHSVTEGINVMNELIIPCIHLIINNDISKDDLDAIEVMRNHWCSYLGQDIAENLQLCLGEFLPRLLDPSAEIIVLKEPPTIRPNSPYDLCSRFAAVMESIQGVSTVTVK
Method in brief: as §1

Measured: log2 ratio of Biotin-Ahx-Ub-VS probe labelling

O=C(CN1CCN(C(=O)CCl)CC1)Nc1cccc(F)c1
inactive: USP19 -0.265 | USP24 -0.335 | USP25 -0.473 | USP28 -0.428

— the supplement of paper PMC11732987, “Enantioselective OTUD7B fragment discovery through chemoproteomics screening and high-throughput optimisation” (Communications Chemistry, 2025)
